Measured values taken from PMC7826789 (International Journal of Molecular Sciences, 2021).

Tests used:
Settings in all cases: Compound Concentration (nM):1000
[1] = system: EGFR(G719S)
[2] = system: EGFR(L747-E749del, A750P)
[3] = system: EGFR(L747-S752del, P753S)
[4] = system: EGFR(L747-T751del,Sins)
[5] = system: EGFR(L858R)
[6] = system: EGFR(L858R,T790M)
[7] = system: EGFR(L861Q)
[8] = system: EGFR(S752-I759del)
[9] = system: EGFR(T790M)
[10] = system: EGFR
[11] = system: EIF2AK1
[12] = system: EPHA1
[13] = system: EPHA2
[14] = system: EPHA3
[15] = system: EPHA4
[16] = system: EPHA5
[17] = system: EPHA6
[18] = system: EPHA7
[19] = system: EPHA8
[20] = system: EPHB1
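Also: KINOMEscan scanMAX binding as percent activity remaining versus control; lower means stronger binding.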

Row | SMILES | Percent Control [1] | Percent Control [2] | Percent Control [3] | Percent Control [4] | Percent Control [5] | Percent Control [6] | Percent Control [7] | Percent Control [8] | Percent Control [9] | Percent Control [10] | Percent Control [11] | Percent Control [12] | Percent Control [13] | Percent Control [14] | Percent Control [15] | Percent Control [16] | Percent Control [17] | Percent Control [18] | Percent Control [19] | Percent Control [20]
1 | Cl.c1ccc(Cc2nc3ccc(Nc4ncnc5ccccc45)cc3[nH]2)cc1 [GR269666A] | 0.6% | 41% | 70% | 37% | 36% | 100% | 9.8% | 71% | 100% | 5% | 100% | 100% | 100% | 100% | 100% | 100% | 100% | 100% | 100% | 100%
2 | COc1cc(C)c(N(C)C(=O)CN(C)C)cc1Nc1nc(Nc2cccc(F)c2C(N)=O)c2cc[nH]c2n1 [GSK2219385] | 75% | 98% | 100% | 100% | 89% | 100% | 82% | 100% | 56% | 87% | 100% | 93% | 86% | 100% | 95% | 100% | 100% | 100% | 94% | 99%
3 | COc1cccc(-n2ncc3c(N/N=C/c4ccncc4)ncnc32)c1 [GW784752X] | 59% | 96% | 81% | 100% | 75% | 96% | 77% | 87% | 100% | 75% | 100% | 87% | 100% | 100% | 98% | 100% | 100% | 100% | 100% | 100%
4 | COc1ccc2cc(-c3c(-c4ccncc4)nc(-c4ccc(S(C)(=O)=O)cc4C)n3C)ccc2c1 [SB-633825] | 84% | 78% | 70% | 70% | 63% | 38% | 41% | 93% | 40% | 74% | 91% | 89% | 76% | 90% | 66% | 99% | 63% | 48% | 69% | 64%
5 | Cl.O=C(Nc1ccc(Oc2ccc3[nH]c(NC(=O)c4ccco4)nc3c2)cc1)Nc1cc(C(F)(F)F)ccc1F [GW683134A] | 92% | 69% | 78% | 100% | 91% | 100% | 89% | 97% | 84% | 92% | 100% | 20% | 15% | 58% | 14% | 53% | 35% | 17% | 1.1% | 39%
6 | COc1cc(/C=N/Nc2ncnc3[nH]ncc23)ccc1O [GW578748X] | 62% | 78% | 100% | 78% | 90% | 72% | 64% | 86% | 48% | 75% | 100% | 92% | 96% | 58% | 74% | 90% | 100% | 100% | 100% | 100%
7 | Nc1ncnc2occ(-c3ccc(NC(=O)Nc4cc(C(F)(F)F)ccc4F)cc3)c12 [GW770249X] | 87% | 88% | 93% | 100% | 100% | 96% | 79% | 89% | 80% | 100% | 100% | 40% | 13% | 19% | 5.4% | 15% | 29% | 6% | 1.1% | 14%
8 | CCn1c(-c2nonc2N)nc2c(C#CC(C)(C)O)nc(OCCNC)cc21.Cl [GSK949675] | 100% | 92% | 100% | 100% | 100% | 100% | 100% | 100% | 85% | 96% | 100% | 100% | 100% | 100% | 100% | 98% | 100% | 100% | 100% | 100%
9 | COc1ccc2c(-c3ccnc(Nc4cccc(OC(F)(F)F)c4)n3)cnn2n1 [GW810372X] | 73% | 100% | 98% | 100% | 100% | 100% | 75% | 100% | 82% | 100% | 100% | 64% | 91% | 100% | 86% | 100% | 100% | 100% | 100% | 100%
10 | CC1=C(C(=O)Nc2ccc3[nH]ncc3c2)C(c2ccc3ccccc3c2)CC(=O)N1 (stereo not shown) [GSK270822A] | 100% | 100% | 100% | 100% | 100% | 55% | 83% | 100% | 56% | 100% | 87% | 93% | 88% | 85% | 82% | 100% | 90% | 98% | 99% | 99%
11 | O=C1Nc2ccc(C(=O)c3ccco3)cc2C1=Cc1cc(Cl)c(O)c(Cl)c1 [GW406108X] | 58% | 100% | 94% | 91% | 100% | 92% | 57% | 81% | 77% | 100% | 100% | 100% | 75% | 100% | 89% | 100% | 100% | 100% | 100% | 100%
12 | Cl.O=C(Nc1ccc(Oc2ccc3[nH]c(NC(=O)c4ccccc4)nc3c2)cc1)Nc1cc(C(F)(F)F)ccc1F [GW709042A] | 57% | 100% | 91% | 82% | 100% | 93% | 60% | 87% | 82% | 100% | 100% | 75% | 69% | 100% | 62% | 90% | 34% | 54% | 16% | 82%
13 | CN1CCN(C(=O)c2ccc(NC(=O)Nc3ccc(N(C)c4ccnc(Nc5ccc(CS(C)(=O)=O)cc5)n4)cc3)cc2)CC1.Cl [GW830263A] | 100% | 99% | 78% | 100% | 92% | 55% | 92% | 100% | 54% | 100% | 100% | 56% | 85% | 79% | 85% | 99% | 76% | 92% | 89% | 87%
14 | CC(C)COC(=O)c1ccc2c(c1)/C(=C/Nc1ccc(S(N)(=O)=O)cc1)C(=O)N2 [GW416981X] | 32% | 62% | 48% | 60% | 15% | 100% | 8.8% | 100% | 95% | 13% | 100% | 100% | 100% | 100% | 94% | 100% | 100% | 100% | 100% | 100%
15 | COC(=O)Nc1nc2ccc(Oc3ccc(NC(=O)Nc4cc(C(F)(F)F)ccc4F)cc3)cc2s1.Cl [GW693917A] | 83% | 86% | 95% | 100% | 78% | 95% | 100% | 100% | 68% | 90% | 100% | 19% | 14% | 9.9% | 12% | 52% | 11% | 16% | 0.5% | 31%
16 | COc1ccc(COc2ccc(Cc3cnc(N)nc3N)cc2OC)cc1 [GW632580X] | 61% | 100% | 75% | 99% | 86% | 98% | 61% | 85% | 69% | 92% | 100% | 97% | 100% | 100% | 99% | 93% | 98% | 100% | 90% | 90%
17 | COc1ccc2[nH]c3c4[nH]c5ccc(OC)cc5c4c4c(c3c2c1)C(=O)NC4=O [GW296115X] | 57% | 24% | 49% | 44% | 50% | 35% | 71% | 68% | 45% | 51% | 86% | 93% | 85% | 86% | 86% | 85% | 88% | 86% | 87% | 77%
18 | NS(=O)(=O)c1ccc(N/N=C2\C(=O)Nc3ccc(-c4cnco4)cc32)cc1 [GW276655] | 76% | 100% | 100% | 89% | 72% | 66% | 79% | 70% | 66% | 87% | 58% | 79% | 100% | 85% | 88% | 89% | 87% | 100% | 94% | 96%
19 | NS(=O)(=O)c1ccc(N/N=C2\C(=O)Nc3ccc(C(=O)NCCc4c[nH]cn4)cc32)cc1 [GW300660X] | 73% | 100% | 100% | 100% | 100% | 99% | 85% | 97% | 95% | 99% | 100% | 100% | 100% | 100% | 89% | 100% | 100% | 100% | 100% | 100%
20 | COc1ccccc1-c1cc(/C=C2\C(=O)Nc3ncc(Br)cc32)cc(Br)c1O [GW442130X] | 100% | 100% | 88% | 100% | 100% | 85% | 100% | 100% | 72% | 100% | 100% | 100% | 100% | 98% | 100% | 100% | 100% | 100% | 100% | 100%
